Measured values from the supplement of paper PMC10127200.
Counter-ions that a name gives are not always drawn.

Columns and labels:
Assay in all cases: Euclidean distance of Cell Painting phenotypic profile (signed KS, 77 features) to DMSO centroid (dimensionless distance); 5 or 10 uM (library dependent); higher = stronger phenotypic change vs DMSO (phenoactivity)
Settings in all cases: 48 h
786-O = test system: 786-O
Summary of the method: (§1)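 Library compounds were applied at 10 or 5 uM, depending on the library, with 0.1% DMSO final, for 48 h to five cancer lines and a healthy fibroblast line. After staining, cells were imaged confocally at 20X across 9 fields per well, and Harmony extracted 77 features, each scored as a signed Kolmogorov-Smirnov statistic against vehicle wells on the same plate. Phenoactivity is the Euclidean distance between each profile and the median vehicle profile, with profiles first plate-position corrected, correlation-weighted and averaged over replicates at the top dose.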

A549 = test system: A549
Summary of the method: as §1

DU145 = test system: DU145
Summary of the method: as §1

FB = test system: FB
Summary of the method: as §1

HEPG2 = test system: HEPG2
Summary of the method: as §1

OVCAR4 = test system: OVCAR4
Summary of the method: as §1

Compound | Euclidean distance (786-O) | Euclidean distance (A549) | Euclidean distance (DU145) | Euclidean distance (FB) | Euclidean distance (HEPG2) | Euclidean distance (OVCAR4)
C[C@H](CS)C(=O)N1CCC[C@H]1C(=O)O [Captopril] | 1.01 | 1.13 | 0.669 | 0.971 | 2.08 | 0.714
CC(=O)OCC[N+](C)(C)C [Acetylcholine Chloride] | 1.02 | 0.848 | 1.22 | 1 | 0.549 | 1.13
Cc1ccc(C(=O)Nc2ccc(Oc3cc4cnn(C)c4cc3-c3cn[nH]c3)c(F)c2)c(=O)n1-c1ccc(F)cc1 | 1.83 | 1.59 | 1.22 | 3.01 | 2.28 | 1.67
COc1ccc2ccc(=O)oc2c1CC=C(C)C [Osthole] | 1.34 | 0.749 | 0.86 | 1.14 | 0.394 | 0.956
CN(C)CCn1nnnc1SCC1=C(C(=O)O)N2C(=O)[C@@H](NC(=O)Cc3csc(N)n3)[C@H]2SC1 [Cefotiam hydrochloride] | 1.2 | 1.06 | 0.774 | 0.93 | 0.739 | 0.935
CC(C)NCC(O)COc1ccc(CCOCC2CC2)cc1 (stereo not drawn) [Betaxolol] | 0.891 | 0.384 | 0.799 | 0.967 | 1.64 | 1.14
COc1nc(C)nc(Cl)c1NC1=NCCN1 [Moxonidine] | 1.15 | 0.652 | 1.39 | 0.879 | 2.14 | 1.43
OC[C@@H](O)[C@@H](O)[C@H](O)[C@@H](O)CO [Sorbitol] | 1.36 | 0.586 | 0.79 | 0.737 | 0.791 | 1.21
c1cc(CN2CCCNCCNCCCNCC2)ccc1CN1CCCNCCNCCCNCC1 [Plerixafor (AMD3100)] | 0.664 | 1.12 | 0.673 | 0.848 | 0.976 | 1.03
CC1(C)CCC(CN2CCN(c3ccc(C(=O)NS(=O)(=O)c4ccc(NCC5CCOCC5)c([N+](=O)[O-])c4)c(Oc4cnc5[nH]ccc5c4)c3)CC2)=C(c2ccc(Cl)cc2)C1 | 2.06 | 1.55 | 1.25 | 0.81 | 1.11 | 1.16
CN1CCN(c2nc(C3=C(c4c[nH]c5ccccc45)C(=O)NC3=O)c3ccccc3n2)CC1 [Sotrastaurin] | 2.18 | 1.58 | 1.36 | 2.47 | 1.37 | 1.2
NC1(c2ccc(-c3nc4ccn5c(=O)[nH]nc5c4cc3-c3ccccc3)cc2)CCC1 | 3.5 | 2.58 | 2.67 | 3.61 | 2.59 | 2.07
Cc1cc(-c2ccc(CC(=O)Nc3ccc(-c4cccnc4)cc3)cc2)ccn1 | 1.31 | 1.03 | 0.823 | 1.02 | 0.787 | 1.36
Cc1cc(C(C)Nc2ccccc2)c2nc(N3CCOCC3)cc(=O)n2c1 (stereo not drawn) | 1.4 | 1.16 | 1.61 | 1.62 | 1.29 | 2.37
Cc1ncc([N+](=O)[O-])n1CC(O)CCl (stereo not drawn) [Ornidazole] | 1.17 | 0.686 | 0.775 | 1.03 | 0.557 | 0.676
CC/C=C\C/C=C\C/C=C\C/C=C\C/C=C\C/C=C\CCC(=O)O [Docosahexaenoic Acid] | 1.08 | 0.581 | 0.837 | 1.06 | 0.766 | 1.1
OCc1ccccc1O[C@@H]1O[C@H](CO)[C@@H](O)[C@H](O)[C@H]1O [Salicin] | 1.17 | 0.655 | 0.503 | 0.638 | 0.419 | 1.21
Cc1cc(NS(=O)(=O)c2ccc(N)cc2)no1 [Sulfamethoxazole] | 1.58 | 0.797 | 0.847 | 1.02 | 0.562 | 0.86
CN(C)CCC(c1ccc(Br)cc1)c1ccccn1 (stereo not drawn) [Brompheniramine hydrogen maleate] | 1.21 | 0.63 | 1.13 | 1.18 | 0.5 | 1.36
CCc1ccc(N(CC(C)C)S(=O)(=O)c2ccc(OCC3CCOCC3)c(CO)c2)cc1 | 1.56 | 1.56 | 1.9 | 1.05 | 0.857 | 1.66
COc1cc(C)c(/C=C/C(C)=C/C=C/C(C)=C/C(=O)O)c(C)c1C [Acitretin] | 1.13 | 0.972 | 0.881 | 2.31 | 1.39 | 1.13
CNC(=O)c1cc(Oc2ccc(NC(=O)Nc3ccc(Cl)c(C(F)(F)F)c3)c(F)c2)ccn1 [Regorafenib Monohydrate] | 2.14 | 2.35 | 1.71 | 1.8 | 1.82 | 1.76
N#Cc1ccnc(N2C(=O)CC[C@H]2C(=O)N(c2cncc(F)c2)[C@H](C(=O)NC2CC(F)(F)C2)c2ccccc2Cl)c1 [Ivosidenib (AG-120)] | 0.973 | 0.609 | 1.95 | 1.1 | 0.986 | 1.55
